According to PubChem BioAssay AID1117306 (National Center for Advancing Translational Sciences (NCATS), 2015):
The source made the active and inactive calls. Calls follow the shape of the full dose curve.

Settings: Ebola virus entry assay, blue channel imaging

SMILES | outcome | AC50
CCCSc1ccc2nc(NC(=O)OC)[nH]c2c1 | inactive | 
CO[C@H]1C[C@@H]2CC[C@@H](C)[C@@](O)(O2)C(=O)C(=O)N2CCCC[C@@H]2C(=O)O[C@H]([C@H](C)C[C@@H]2CC[C@H](OCCO)[C@H](OC)C2)CC(=O)[C@H](C)C=C(C)[C@@H](O)[C@@H](OC)C(=O)[C@H](C)C[C@H](C)C=CC=CC=C1C | inactive | 
COC(=O)Nc1nc2ccc(C(=O)c3cccs3)cc2[nH]1 |  | 0.611 µM (active)
CC[C@]1(O)C[C@@H]2CN(CCc3c([nH]c4ccccc34)[C@@](C(=O)OC)(c3cc4c(cc3OC)N(C)[C@H]3[C@@](O)(C(=O)OC)[C@H](OC(C)=O)[C@]5(CC)C=CCN6CC[C@]43[C@@H]65)C2)C1 |  | 0.137 µM (active)
CCN(CC)CCNC(=O)c1c(C)[nH]c(/C=C2\C(=O)Nc3ccc(F)cc32)c1C |  | 3.06 µM (active)
COc1cccc2c1C(=O)c1c(O)c3c(c(O)c1C2=O)C[C@@](O)(C(C)=O)C[C@H]3O[C@H]1C[C@H](N)[C@H](O)[C@H](C)O1 |  | 3.43 µM (active)
CO[C@H]1C[C@@H]2CC[C@@H](C)[C@@](O)(O2)C(=O)C(=O)N2CCCC[C@@H]2C(=O)O[C@H]([C@@H](C)C[C@@H]2CC[C@H](O)[C@H](OC)C2)CC(=O)[C@H](C)C=C(C)[C@@H](O)[C@@H](OC)C(=O)[C@H](C)C[C@H](C)C=CC=CC=C1C | inactive | 
CCC1=C[C@@H]2CN(C1)Cc1c([nH]c3ccccc13)[C@@](C(=O)OC)(c1cc3c(cc1OC)N(C)[C@H]1[C@@](O)(C(=O)OC)[C@H](OC(C)=O)[C@]4(CC)C=CCN5CC[C@]31[C@@H]54)C2 |  | 0.153 µM (active)
CC[C@H]1OC(=O)[C@H](C)[C@@H](O[C@H]2C[C@@](C)(OC)[C@@H](O)[C@H](C)O2)C(C)[C@@H](O[C@@H]2O[C@H](C)C[C@H](N(C)C)[C@@H]2O)[C@](C)(OC)C[C@@H](C)C(=O)[C@H](C)[C@@H](O)[C@]1(C)O (stereo not given in full) |  | 6.85 µM (active)
COC(=O)Nc1nc2ccc(C(=O)c3ccccc3)cc2[nH]1 | inactive | 
CN(C)CCOc1ccc(/C(=C(/CCCl)c2ccccc2)c2ccccc2)cc1 |  | 1.37 µM (active)
C[C@@H]1O[C@@H](O[C@H]2CC[C@@]3(C)[C@H](CC[C@@H]4[C@H]3C[C@@H](O)[C@]3(C)[C@@H](C5=CC(=O)OC5)CC[C@]43O)C2)C[C@H](O)[C@@H]1O[C@H]1C[C@H](O)[C@H](O[C@H]2C[C@H](O)[C@@H](O)[C@@H](C)O2)[C@H](C)O1 (stereo in doubt) | inactive | 
NCCCC(O)(P(=O)(O)O)P(=O)(O)O | inactive | 
CCCNCC(O)COc1ccccc1C(=O)CCc1ccccc1 (stereo not given) |  | 9.68 µM (active)
CC[C@]1(O)C[C@H]2CN(CCc3c([nH]c4ccccc34)[C@@](C(=O)OC)(c3cc4c(cc3OC)N(C=O)[C@H]3[C@@](O)(C(=O)OC)[C@H](OC(C)=O)[C@]5(CC)C=CCN6CC[C@]43[C@@H]65)C2)C1 |  | 0.153 µM (active)
COC1=CC(=O)C[C@@H](C)[C@]12Oc1c(Cl)c(OC)cc(OC)c1C2=O | inactive | 
Cc1nnc(C(C)C)n1C1C[C@H]2CC[C@@H](C1)N2CC[C@H](NC(=O)C1CCC(F)(F)CC1)c1ccccc1 (stereo not given in full) | inactive | 
CN1CCN(CCCN2c3ccccc3Sc3ccc(C(F)(F)F)cc32)CC1 |  | 9.68 µM (active)
CC[C@H]1OC(=O)[C@H](C)[C@@H](O[C@H]2C[C@@](C)(OC)[C@@H](O)[C@H](C)O2)[C@H](C)[C@@H](O[C@@H]2O[C@H](C)C[C@H](N(C)C)[C@@H]2O)[C@](C)(O)C[C@@H](C)CN(C)[C@H](C)[C@@H](O)[C@]1(C)O |  | 4.32 µM (active)
CCCCc1oc2ccc(NS(C)(=O)=O)cc2c1C(=O)c1ccc(OCCCN(CCCC)CCCC)cc1 |  | 4.85 µM (active)
